Each structure is given as a SMILES string. Where “and” joins values, the source holds several entries; their conditions need not be identical. Identical values can stand only once. Results filed as inconclusive are left out. Calls of active or inactive are those of the source. Unless noted, calls follow the shape of the dose curve; as a rule, active = well fitted curve in the direction sought with a large enough effect; inconclusive = small, poorly fitted or top-dose-only effect, or another doubt; inactive = no such curve, though single readings can be large; an effect the other way counts as inactive or inconclusive.
Potency is read from the fitted curve at half-maximal effect.

Sequence of Cytochrome P450 2C9 (Homo sapiens) (P11712 whole entry, looked up): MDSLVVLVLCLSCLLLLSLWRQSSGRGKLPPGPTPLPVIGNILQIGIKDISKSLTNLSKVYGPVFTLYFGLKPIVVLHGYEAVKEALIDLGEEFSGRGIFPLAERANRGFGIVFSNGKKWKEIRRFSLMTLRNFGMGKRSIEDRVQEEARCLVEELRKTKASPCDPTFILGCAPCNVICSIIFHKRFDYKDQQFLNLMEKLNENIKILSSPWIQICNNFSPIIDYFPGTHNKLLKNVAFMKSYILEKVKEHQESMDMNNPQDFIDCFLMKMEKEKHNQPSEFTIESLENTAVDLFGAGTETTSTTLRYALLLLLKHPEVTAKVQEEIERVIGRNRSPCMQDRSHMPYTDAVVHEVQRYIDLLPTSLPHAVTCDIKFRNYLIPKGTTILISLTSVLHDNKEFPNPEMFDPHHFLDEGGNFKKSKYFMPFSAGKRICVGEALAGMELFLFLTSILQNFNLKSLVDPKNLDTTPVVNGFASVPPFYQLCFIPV

The target of the first test is Cytochrome P450 2C9 (Homo sapiens) (UniProt P11712). Description: Cytochrome P450 family 2 subfamily C member 9 (CYP2C9) small molecule antagonists: luciferase biochemical (cell-free) qHTS assay (AID 1645842; active = well fitted curve in the direction sought with a large enough effect in the repeat runs; an effect the other way counts as inactive or inconclusive; also: nearly all actives have a fitted effect of over 55% in size). Conditions: P450-Glo CYP2C9 enzyme assay, luciferin luminescence; series mostly up to 57.4 µM. The procedure, abridged:
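P450-Glo CYP2C9 system: proluciferin substrate with enzyme in mix containing 0.4% BSA, 10 min at room temperature, then NADPH regeneration solution added and incubated 1 h at 37C. Detection reagent stopped reaction; luminescence read after 20 min as RLU.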
On the technique in general: Quantitative high-throughput screening tests each substance at several concentrations.
For the compound `CC(C)n1cnc2c(Nc3cccc(Cl)c3)nc(NCCO)nc21`, the Potency is 9.52 µM (active).
Consider `Cc1c(C(=O)NCCCO)cnn1-c1nc(-c2cccc(C(F)(F)F)c2)cs1`, for which the Potency was 2.39 µM (active).
`COc1cccc(NC[C@@H](O)Cn2c3ccc(Br)cc3c3cc(Br)ccc32)c1`: the Potency entry was “inactive”.
For the compound `C[C@@H](O[C@H]1OCCN(Cc2n[nH]nc2CN(C)C)[C@H]1c1ccc(F)cc1)c1cc(C(F)(F)F)cc(C(F)(F)F)c1`, the Potency was 15.1 µM (active).
As for `CCC(=O)Nc1cccc(Oc2nc(Nc3ccc(N4CCN(C)CC4)cc3OC)ncc2Cl)c1`, the Potency is 6.74 µM (active).
`COc1cc2nc(-c3cc(F)ccc3O)nc(N[C@@H]3CNC[C@H]3C(C)(C)O)c2cc1OC`: the Potency entry is “inactive”.
As to `COc1ccc(-c2nc(-c3cc(C(F)(F)F)cc(C(F)(F)F)c3)n(Cc3ccc(C(N)=O)cc3)c2-c2ccc(OC)cc2)cc1`, the Potency was 5.35 µM (active).
Same read-out and setting: the same measure for `Fc1ccccc1CNCc1ccc(-c2ccnc3[nH]ccc23)cc1`: “inactive”; for `CCCCc1nc(C)c(CC(=S)N(C)C)c(=O)n1Cc1ccc(-c2ccccc2-c2nn[nH]n2)cc1`: 9.52 µM (active).
On to `CNc1nc(-c2ccc3c(N)n[nH]c3c2)cc(N2CC(C(=O)NC3CCCCC3)CCC2C)n1` (stereo not drawn), for which the Potency was 2.13 µM (active).
Still for that read-out and setting: as for `CNc1cc(OC)c(C(=O)N[C@@H]2CCN(Cc3ccccc3)[C@@H]2C)cc1Cl`, the figure is 8.49 µM (active); as for `COc1cc(-c2cc(-c3cccc(O)c3)cnc2N)cc(OC)c1OC`, 0.849 µM (active); as for `CN(C)CC(=O)Nc1ccc2[nH]c(=O)c3ccccc3c2c1`, 13.5 µM (active).
Same read-out and setting: the same measure for `C[C@@H](CN1CCC(n2c(=O)[nH]c3cc(Cl)ccc32)CC1)NC(=O)c1ccc2ccccc2c1`: 0.239 µM (active); for `CC(C)c1ccc(NC(=O)C(c2ccccc2)N(C)C(=O)Cc2c[nH]c3ccccc23)cc1` (stereo not drawn): 2.39 µM (active); for `COc1ccc(C2(CNC(=O)[C@](C)(Cc3c[nH]c4ccccc34)NC(=O)Nc3ccc([N+](=O)[O-])cc3)CCCCC2)nc1`: 2.68 µM (active).
On the same count and under the same terms, as for `CCN(CC)Cc1cccc(/C=C/c2nc3ccc(F)cc3c(=O)n2-c2ccccc2Cl)n1`, the figure is 19 µM (active).

Tested on in the next test: not listed separately
Briefly: Primary qHTS for inhibitors of nuclear receptor binding SET domain protein 2 (NSD2) in an isogenic RCH-ACV NSD2 p.E1099K mutant (9B) (AID 1645876). Also: nearly all actives have a fitted effect of over 70% in size. As to conditions: RCH-ACV (leukaemia line) NSD2 E1099K (9B) viability, CellTiter-Glo, 72 h; series mostly up to 44.9 µM.
In the case of `CC(C)n1cnc2c(Nc3cccc(Cl)c3)nc(NCCO)nc21`, the Potency was 11.5 µM (active).
On the same count and under the same terms, the same measure for `O=C(CC1NCCC[C@H]1O)Cn1cnc2cc(Br)c(Cl)cc2c1=O` (stereo partly drawn): “inactive”; for `Cc1c(C(=O)NCCCO)cnn1-c1nc(-c2cccc(C(F)(F)F)c2)cs1`: 25.8 µM (active).
Same read-out and setting: as for `C[C@@H](O[C@H]1OCCN(Cc2n[nH]nc2CN(C)C)[C@H]1c1ccc(F)cc1)c1cc(C(F)(F)F)cc(C(F)(F)F)c1`, the figure is 16.3 µM (active); as for `CC[C@H](C)[C@H]1O[C@]2(CC[C@@H]1C)C[C@@H]1C[C@@H](C/C=C(\C)[C@@H](O[C@H]3C[C@H](OC)[C@@H](O[C@H]4C[C@H](OC)[C@@H](O)[C@H](C)O4)[C@H](C)O3)[C@@H](C)/C=C/C=C3\CO[C@@H]4[C@H](O)C(C)=C[C@@H](C(=O)O1)[C@]34O)O2`, 20.5 µM (active).
Same read-out and setting: as for `CCC(=O)Nc1cccc(Oc2nc(Nc3ccc(N4CCN(C)CC4)cc3OC)ncc2Cl)c1`, the figure is 16.3 µM (active).
On to `COc1cc2nc(-c3cc(F)ccc3O)nc(N[C@@H]3CNC[C@H]3C(C)(C)O)c2cc1OC`, for which the Potency was 4.59 µM (active) and 1.48 µM (active).
Consider `Cc1cc(CN)cc(C)c1NC(=O)c1ccc(-c2cc(Cl)ccc2Cl)o1`, for which the Potency was 18.3 µM (active).
Still for that read-out and setting: as for `c1ccc(-c2cnc(Nc3ccc(OCCN4CCCC4)cc3)s2)cc1`, the figure is 9.16 µM (active); as for `C=C1C(=O)O[C@@H]2/C=C(/C)CC3C=C(C[C@H](OC(=O)/C(C)=C\C)[C@@H]12)C(=O)O3` (stereo partly drawn), 16 µM (active); as for `CC1(C)SC2C(NC(=O)[C@H](NC(=O)N3CCNC3=O)c3ccccc3)C(=O)N2C1C(=O)O` (stereo partly drawn), “inactive”.
As to `CC1(C)SC2C(NC(=O)[C@H](C(=O)O)c3ccsc3)C(=O)N2C1C(=O)O` (stereo partly drawn), the Potency result was “inactive”.
Same read-out and setting: as for `COc1ccc(-c2nc(-c3cc(C(F)(F)F)cc(C(F)(F)F)c3)n(Cc3ccc(C(N)=O)cc3)c2-c2ccc(OC)cc2)cc1`, the entry is “inactive”; as for `Fc1ccccc1CNCc1ccc(-c2ccnc3[nH]ccc23)cc1`, 16.3 µM (active).
As to `CCCCc1nc(C)c(CC(=S)N(C)C)c(=O)n1Cc1ccc(-c2ccccc2-c2nn[nH]n2)cc1`, the Potency result is “inactive”.
Consider `CO[C@@H]1[C@@H](O[C@H]2O[C@@H](C)[C@H](O[C@@H]3C[C@](C)(O)[C@H](O)[C@@H](C)O3)[C@@H](N(C)C)[C@@H]2O)[C@@H](CC=O)C[C@@H](C)[C@@H](O[C@H]2CC[C@H](N(C)C)[C@H](C)O2)/C=C/C=C/C[C@@H](C)OC(=O)C[C@H]1O`, for which the Potency result is “inactive”.

Values taken from PubChem BioAssay (NCATS).
